Assay [1] can be described thus: polyglutamine-triggered caspase-3 activation inhibitors, cell-based (AID 1583). As to conditions: polyglutamine-induced caspase-3 activation, cell assay; stronger effect = higher value;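 tested at 10 µM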.
Assay [2] can be described thus: suppressors of polyQ aggregation in yeast, 75Q-TubU reporter (AID 1593). As to conditions: Yeast 75Q polyglutamine aggregation reporter.
The nature of assay [3]: rescue of polyQ-huntingtin neuronal dysfunction in worms, whole organism, C. elegans mechanosensory neurons, N-terminal huntingtin (AID 1599). As to conditions: touch response, stronger effect = higher value.
Assay [4] is described as follows: inhibitors of mitochondrial cytochrome c release, biochemical, purified mitochondria (AID 1603).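 Further: mouse liver mitochondria challenged with calcium chloride; signal normalized to the plate average as 100%.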 As to conditions: stronger effect = lower value.
Assay [5] in a line: inhibitors of polyQ protein aggregation (AID 1604). As to conditions: polyglutamine-induced protein aggregation inhibition assay; stronger effect = higher value; tested at 2.5 µM.
Assay [6] can be described thus: enhancers of glutamate uptake in motor neurons, MN-1 cell line (AID 1612).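 Further: tested at 1 µM final; 0% = mean of DMSO vehicle wells on each plate; positive means more glutamate uptake than control and negative means less.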 As to conditions: MN-1 motor neuron cells, stronger effect = higher value.
Assay [7] in a line: suppressors of polyglutamine aggregation in yeast, 75Q-TubH (AID 1616). As to conditions: S. cerevisiae 75Q-TubH polyglutamine aggregation suppression; stronger effect = higher value.
Assay [8] can be described thus: liver-stage malaria parasite growth inhibition, primary screen, cell-based, HepG2, luciferase luminescence, HepG2 viability (AID 624349).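 Further: 100% = mean of DMSO negative control wells on the same plate.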 As to conditions: P. berghei liver stage in HepG2, luciferase luminescence, concentration not given here; parasite load remaining: stronger effect = lower value; viability: measured here: HepG2 viability without parasites.
Assay [9] is described as follows: differential killing of epithelial or mesenchymal cells, primary screen, imaging, PC-3E GFP, TEM4-18 mCherry, co-culture (AID 1345086;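 active means compounds killing one labelled cell type while sparing the other, by normalised counts and ratio limits, not self-fluorescent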;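 on all read-outs here: cells exposed to compound for 72 h before imaging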;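 on red/green cell ratio (normalised): normalised mesenchymal count divided by normalised epithelial count so high means epithelial killing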). As to conditions: imaging cell counts, at 1 µM; for red/green cell ratio (normalised): actives lie on both sides, counts scaled to control wells, 1 = unselective.
Assay [10] can be described thus: sensitizers of A549 cells to miR-34 induction, primary screen, imaging, A549 dox-inducible miR-34, nuclei and caspase counts (AID 1347080;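 active means compounds whose cell count with miR-34 switched on is under 0.7 times the count with it off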). As to conditions: A549 miR-34 inducible, Hoechst nuclei count, 48 h.
A short description of assay [11]: reducers of polyQ inclusions in PC12 cells, cell-based, NGF-treated PC12, GFPQ80 (AID 1614).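 Further: lower means fewer inclusions and 0 means no inclusions at all.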 As to conditions: PC12 NGF-treated GFP-polyQ80 inclusion reduction.
Setting [12] is: measured here: epithelial PC-3E GFP cell survival.
[13] abbreviates: measured here: mesenchymal TEM4-18 mCherry cell survival.
[14] abbreviates: stronger effect = lower value, cell number ratio, induced over uninduced.
[15] abbreviates: measured here: relative caspase fold change +Dox/-Dox.
Where [16] appears, read: measured here: total cells with miR-34 induction, stronger effect = lower value.
[17] abbreviates: measured here: total cells without miR-34 induction.

Values joined by “and” are separate entries in the source; they are usually repeats but may differ in a detail not shown here. Equal values may be shown once. For some of these results: Measured potencies and affinities stand elsewhere. Active and inactive are the calls of the source. Unless noted, no stated cut-off is given here; in the data, active means parasite load remaining mostly below about 12% (no sharp cut-off); inactive means mostly above about 10%.

`CC(=O)[C@H]1CCC2C3CCC4=CC(=O)CC[C@]4(C)C3CC[C@@]21C` (some centres not stated): in assay [1], the inhibition stood at 41.6%. For the same compound, the score in [2] was 0.59. This compound yielded a rescue above control in assay [3] of 3.59. Further, the cytochrome c release ratio in [4] worked out at 1.24. Also, in [5], the inhibition of aggregation stood at 84.5%. The glutamate uptake change in assay [6] is -1.48%. This compound also returned an aggregation suppression score in assay [7] of 0.333. In addition, the parasite load remaining in assay [8] was 49.3% (inactive) and 27.2% (inactive). The viability in assay [8] was 66.1% and 99.4%. Besides, the red/green cell ratio (normalised) in assay [9] was 0.96 (inactive). For the same compound, the normalised cell number turned out to be 1.15 in [9] (setting [12]) and 1.11 in assay [9] (setting [13]). For the same compound, the fold change is 0.856 (inactive) in assay [10] (setting [14]) and 1.4 in assay [10] (setting [15]). Moreover, the cell count in assay [10] (setting [16]) is 9840; in assay [10] (setting [17]), 11500.

Regarding `CCCC1O[C@@H]2CC3C4CCC5=CC(=O)C=CC5(C)C4[C@@H](O)CC3(C)[C@]2(C(=O)CO)O1` (some centres not stated), in [1], the inhibition stood at 18.7%. Further, in assay [2], the score stood at 1.33. Also, in assay [3], the rescue above control was -3.37. Moreover, in assay [4], the cytochrome c release ratio was determined as 1.5. The inhibition of aggregation in assay [5] is 69.2%. For the same compound, the glutamate uptake change in [6] is -4.39%. The same compound displayed an inclusion score in assay [11] of 2. Moreover, the aggregation suppression score in assay [7] is 1.53. Also, the parasite load remaining in assay [8] was 34.5% (inactive) and 13.1% (inactive). In assay [8], the viability was 88.8%. Further, the red/green cell ratio (normalised) in [9] was 1.29 (inactive). Also, the normalised cell number amounted to 0.99 in [9] (setting [12]) and 1.27 in assay [9] (setting [13]). For the same compound, the fold change in assay [10] (setting [14]) is 0.872 (inactive); in assay [10] (setting [15]), 1.29. In addition, the cell count in [10] (setting [16]) amounted to 6800; in [10] (setting [17]) it was 7800.

In [1], `CC1(C)C2CC[C@]3(C)C(C(=O)C=C4[C@@H]5C[C@@](C)(C(=O)O)CC[C@]5(C)CC[C@]43C)[C@@]2(C)CC[C@@H]1OC(=O)CCC(=O)O` (some centres not stated) came in with an inhibition of 59.3%. The compound also gave a score in assay [2] of 2.57. In assay [3], the rescue above control is -3.48. Also, the cytochrome c release ratio in assay [4] amounted to 3.47. For the same compound, the inhibition of aggregation in assay [5] amounted to 66.7%. Besides, the glutamate uptake change in [6] is -2.75%. Also, the aggregation suppression score in assay [7] came to 1.68. Further, the parasite load remaining in [8] is 124% (inactive) and 24.9% (inactive). Also, in [8], the viability is 99.6% and 85.2%. Further, in assay [9], the red/green cell ratio (normalised) was 0.99 (inactive). The normalised cell number in assay [9] (setting [12]) came to 1.01; in [9] (setting [13]), 1. In addition, the fold change in assay [10] (setting [14]) is 0.887 (inactive); in [10] (setting [15]) it was 2.9. Moreover, the cell count in [10] (setting [16]) was 10800; in [10] (setting [17]), 12200.

Compound `CCCCCCCCCCCCC[N+](C)(C)Cc1ccccc1` returned an inhibition in [1] of 73.1%. In assay [2], the score was -0.05. The same compound showed a rescue above control in assay [3] of 0. In assay [4], the cytochrome c release ratio stood at 5.81. In addition, the inhibition of aggregation in [5] turned out to be 25%. The glutamate uptake change in [6] worked out at 18.1%. For the same compound, in assay [7], the aggregation suppression score is -0.017. In assay [8], the parasite load remaining is 85.2% (inactive) and -0.62% (inactive). Besides, the viability in assay [8] is 75.6% and 58.8%. In addition, in [9], the red/green cell ratio (normalised) is 0.62 (inactive). In addition, the normalised cell number in assay [9] (setting [12]) came to 0.83; in assay [9] (setting [13]), 0.51. Besides, the values for the fold change in assay [10] (setting [14]) and in [10] (setting [15]) were 0.898 (inactive) and 1.61, respectively. Besides, the cell count in assay [10] (setting [16]) was 74.5; in assay [10] (setting [17]), 83.

With `CN[C@@H]1C(O)[C@@H](O[C@@H]2[C@@H](O)[C@H](O[C@H]3OC(CN)=CC[C@H]3N)[C@@H](N)C[C@H]2N)OC[C@]1(C)O` (some centres not stated), the inhibition in assay [1] was 11.9%. This compound registered a score in assay [2] of 1.54. Also, in assay [3], the rescue above control is -2.25. The cytochrome c release ratio in [4] was 1.22. Further, in assay [5], the inhibition of aggregation turned out to be 66.2%. For the same compound, the glutamate uptake change in [6] is -12%. Besides, the inclusion score in assay [11] came out at 2. The compound further gave an aggregation suppression score in [7] of 1.05. In [8], the parasite load remaining is 96.3% (inactive) and 41.6% (inactive). Further, in assay [8], the viability is 74.6% and 94.8%. Further, the red/green cell ratio (normalised) in [9] is 1.18 (inactive). The figures for the normalised cell number in assay [9] (setting [12]) and in [9] (setting [13]) were 1.02 and 1.2, respectively. Besides, the fold change is 0.967 (inactive) in [10] (setting [14]) and 4.46 in assay [10] (setting [15]). Moreover, the figures for the cell count in [10] (setting [16]) and in assay [10] (setting [17]) were 11400 and 11800, respectively.

One may read the inhibition as the percentage by which the read-out fell short of the control. What is called viability is the share of living cells, or the viability signal relative to a control.

The values are drawn from PubChem BioAssay.
